Results: PubChem BioAssay AID743286 (National Center for Advancing Translational Sciences (NCATS), 2014)
Among all 1,100 compounds or so, about 340 (31%) were called active. Roughly 40% stayed inconclusive and do not appear here. Calls follow the shape of the dose curve; as a rule, active = well fitted inhibition curve with a large enough effect; inconclusive = small, poorly fitted or top-dose-only effect; inactive = flat fitted curve, though single readings scatter. A selection follows. Entries that show only a call come without a potency.

Target: Phosphatidylinositol 5-phosphate 4-kinase type-2 alpha (Homo sapiens) (UniProt P48426)
Sequence (P48426 whole entry, looked up): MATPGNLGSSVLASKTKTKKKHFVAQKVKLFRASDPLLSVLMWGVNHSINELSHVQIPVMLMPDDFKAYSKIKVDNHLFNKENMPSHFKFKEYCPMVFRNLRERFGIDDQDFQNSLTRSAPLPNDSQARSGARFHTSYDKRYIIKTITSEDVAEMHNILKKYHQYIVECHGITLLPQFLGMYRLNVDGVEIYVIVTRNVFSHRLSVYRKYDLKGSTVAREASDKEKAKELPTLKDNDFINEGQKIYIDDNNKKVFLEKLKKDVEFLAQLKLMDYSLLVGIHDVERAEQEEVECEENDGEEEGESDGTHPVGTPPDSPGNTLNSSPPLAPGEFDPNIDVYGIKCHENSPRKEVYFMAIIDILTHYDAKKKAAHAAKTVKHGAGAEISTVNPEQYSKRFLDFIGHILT
Experiment: qHTS for Inhibitors of PI5P4K: Confirmation in Primary Assay; also: nearly all actives have a fitted effect of over 65% in size
Conditions: PI5P4Kalpha enzyme, ADP-Glo luminescence, 60 min; series mostly up to 76.9 µM
In short: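 Enzyme/substrate mix dispensed, compound transferred by pin tool, ATP (5 microM final) added to start; incubated 60 min RT. ADP-Glo reagent 1 (45 min) then reagent 2 (30 min); luminescence measured.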
Potency is read from the fitted curve at half-maximal effect.

| SMILES | Potency |
| --- | --- |
| Cc1ccc([N+](=O)[O-])cc1NC(=O)CCSc1ccc(Cl)cc1 | inactive |
| C#CCN1C(=O)S/C(=C\c2ccc(-c3ccc(C(=O)O)cc3C)o2)C1=O | 12.6 µM (active) |
| CC(C)C(=O)Nc1nnc(NC(=S)Nc2ccccc2)s1 | 20 µM (active) |
| O=C1COc2ccc(S(=O)(=O)NCCc3ccccc3)cc2N1 | inactive |
| O=C(CCN1CCc2ccccc2C(c2ccccc2)C1)c1ccc2c(c1)OCCO2 (stereo not given) | inactive |
| CCOc1ccc(CC(=O)Nc2sc(Cc3ccccc3)c(C)c2C(N)=O)cc1OCC | inactive |
| Cc1c(Cl)cccc1NC(=O)Cn1nnc(C(=O)NCc2cccs2)c1N | inactive |
| O=C(Nc1cccc(Cl)c1)N1CCCC1 | inactive |
| O=C(Cn1cnc2c(OCc3ccccc3)ncnc21)NCc1nc2ccccc2[nH]1 | inactive |
| Cc1cc(NC(=O)CCCn2cc([N+](=O)[O-])cn2)n(Cc2ccc(F)cc2)n1 | inactive |
| CCn1nc(CC(=O)Nc2nnc(CC(=O)N3CCOCC3)s2)c2ccccc2c1=O | inactive |
| Cc1ccc(C)c(NC(=O)c2ccc3c(c2)N(Cc2ccc(F)cc2)C(=O)CS3=O)c1 (stereo not given) | inactive |
| COc1cccc(NC(=O)CN(C)C(=O)c2cc(-c3ccco3)nc3ccccc23)c1 | 15.8 µM (active) |
| Cc1ccc(S(=O)(=O)N2[C@@H](c3ccc(C(C)(C)C)cc3)C(C(=O)O)=CC[C@H]2c2ccc(C(C)C)cc2)cc1 | inactive |
| COc1ccc(S(=O)(=O)/N=C2\C=C(NS(=O)(=O)c3ccccc3)C(=O)c3ccccc32)cc1 | 31.6 µM (active) |
| Cc1cc(C(=O)OCC(=O)Nc2c(F)cccc2F)c(C)n1-c1ccccc1 | inactive |
| COc1ccc(Br)cc1C(=O)Nc1cccc(NC(=O)c2ccco2)c1 | inactive |
| NC(=O)c1ccsc1NC(=O)c1ccc([N+](=O)[O-])o1 | 12.6 µM (active) |
| CC(C)NC(=O)N1c2ccccc2Sc2ccccc21 | inactive |
| COc1ccc(S(=O)(=O)N2CCN(C(=O)C3COc4ccccc4O3)CC2)cc1 (stereo not given) | 10 µM (active) |
| S=C(NCc1ccco1)NCc1ccco1 | 14.1 µM (active) |
| C[C@H]1CN=C(Nc2ccccc2)N1CCCC1CCCCC1 | inactive |
| Cc1ccc(C(c2nnnn2CS(=O)(=O)c2ccc(C)cc2)N2CCC(C)CC2)cc1 (stereo not given) | inactive |
| FC(F)(F)C1=Nc2cccc3cccc(c23)N1 | 3.98 µM (active) |
| COc1ccc(N(C(=O)c2ccccc2)S(=O)(=O)c2cccs2)cc1 | inactive |

| SMILES | Potency |
| --- | --- |
| c1coc(-c2ccc3nncn3c2)c1 | 15.8 µM (active) |
| CCc1ccc(C2CC(=O)N3CN(c4ccccc4)CSC3=C2C#N)cc1 (stereo not given) | 28.2 µM (active) |
| NC(=O)c1ccsc1NC(=O)COC(=O)c1ccccc1F | 22.4 µM (active) |
| Cc1ccc2c(c1)N(CC(=O)N1CCCCCC1)C(=O)C(C)O2 (stereo not given) | inactive |
| Clc1ccc2nc(CSc3nc4ccccc4o3)cn2c1 | inactive |
| COc1ccccc1NC(=O)CSc1sc2c(O)cc(=O)[nH]c2c1C#N | 10 µM (active) |
| CCCCC(=O)N(Cc1ccc2c(c1)OCO2)Cc1nc2ccccc2c(=O)[nH]1 | inactive |
| O=C(Cn1cncn1)NCc1ccccc1Br | inactive |
| Cc1ccnc2nc(C(=O)OCC(=O)NC3CCCC(C)C3C)nn12 (stereo not given) | inactive |
| CN(CC(=O)Nc1c(Cl)cccc1Cl)C(=O)c1cccc(-n2cccc2)c1 | 14.1 µM (active) |
| O=C(CSc1ncnc2sc3c(c12)CCC3)N1CCOCC1 | inactive |
| O=S(=O)(Nc1nc(-c2ccccc2)cs1)c1cc(Cl)ccc1Cl | 28.2 µM (active) |
| COc1cc(Br)cc(CNc2ccc(F)c([N+](=O)[O-])c2)c1O | inactive |
| Cc1ccc(-c2csc(NC(=O)c3ccc(Br)cc3)c2C(=O)O)cc1 | 14.1 µM (active) |
| CCC(C)c1nc2ccsc2c(N2CCOC2=O)c1-c1ccccc1 (stereo not given) | inactive |
| COc1cccc(CNS(=O)(=O)c2ccccc2Br)c1OC | inactive |
| Cc1csc(NC(=O)CSc2sc3c(O)cc(=O)[nH]c3c2C#N)n1 | 14.1 µM (active) |
| COc1ccccc1CNc1nc(Nc2cccc(-c3cnco3)c2)c2sccc2n1 | inactive |
| O=S(=O)(NCCC1=CCCCC1)c1cccc(S(=O)(=O)N2CCOCC2)c1 | inactive |
| COc1ccc(CNC(=O)CCCn2nc(C)c([N+](=O)[O-])c2C)cc1OC | inactive |
| O=C(CSc1nc2c(cnn2-c2cccc(Cl)c2)c(=O)[nH]1)NCC1CCCO1 (stereo not given) | inactive |
| O=C(Nc1cccc(S(=O)(=O)NC2=NCCCCC2)c1)c1cc(-c2ccco2)nc2ccccc12 | 2.82 µM (active) |
| Cc1ccc(-c2cc3c(n2-c2ccc(C(=O)O)cc2)CCCC3=O)cc1 | 15.8 µM (active) |
| COC(=O)C1CCN(C(=O)c2cc(-c3ccco3)nc3ccccc23)CC1 | 3.98 µM (active) |
| COc1cc2nc(COc3ccccc3[N+](=O)[O-])oc(=O)c2cc1OC | inactive |

| SMILES | Potency |
| --- | --- |
| COc1ccc(C(=O)N2CCC2(C)C(=O)O)cc1F (stereo not given) | inactive |
| CNC(=O)c1nc(C)n(-c2ccc(Cl)cc2Cl)n1 | inactive |
| Cc1ccc(NC(=O)CN(C)C(=O)c2cc(-c3ccco3)nc3ccccc23)cc1 | 8.91 µM (active) |
| CC(C)Sc1nc(N2CCOCC2)c2c(c1C#N)CC(C)(C)N(C)C2 | inactive |
| N#CC1=C2SCN(c3ccc(F)cc3)CN2C(=O)CC1c1cccc(F)c1 (stereo not given) | 20 µM (active) |
| O=C(Cc1ccc(Cl)cc1Cl)Nc1cccc(S(=O)(=O)Nc2ccccc2F)c1 | 3.98 µM (active) |
| NS(=O)(=O)c1ccc(NC(=O)C2Cc3ccccc3CN2C(=O)c2ccco2)cc1 (stereo not given) | 14.1 µM (active) |
| O=C(Nc1nnc(COc2ccc(Cl)cc2)s1)c1cccs1 | inactive |
| Cc1ccccc1CNC(=O)c1ccc2nc([C@@H]3O[C@H](CO)[C@H](O)[C@H](O)[C@H]3O)[nH]c2c1 | inactive |
| CC1CCCCN1C(=O)Cn1cnc2cc([N+](=O)[O-])ccc2c1=O (stereo not given) | inactive |
| CC(=O)c1ccc(NC(=O)CC2Nc3cccc4cccc(c34)NC2=O)cc1 (stereo not given) | 3.98 µM (active) |
| O=C(CSc1nc(-c2ccccc2)cc(=O)[nH]1)N1CCc2ccccc21 | inactive |
| Cc1ccc(-c2csc(NC(=O)c3ccno3)n2)cc1 | 28.2 µM (active) |
| O=S(=O)(Nc1ccc2cn[nH]c2c1)c1ccccc1 | inactive |
| COc1cccc2c1C(=O)C[C@]1(CCCC[C@@H]1C)O2 | inactive |
| O=C(OCC(=O)N1CCCCCC1)c1ccc(Cl)c(S(=O)(=O)N2CCCC2)c1 | inactive |
| O=C(Cn1cc(COc2ccc(Br)cc2[N+](=O)[O-])nn1)c1ccc(O)cc1 | inactive |
| Cn1c(=O)c2c(-c3ccccc3)n(-c3cccc(O)c3)cc2n(C)c1=O | inactive |
| Cc1cccc(C2Nc3ccccc3C(=O)N2c2ccc(F)cc2)n1 (stereo not given) | inactive |
| O=C(c1cccnc1)N(c1cc2sc(=O)oc2c2ccccc12)S(=O)(=O)c1ccccc1 | inactive |
| c1ccc(-c2cc3nc(NCC4CC4)nc(NCC4CCCCC4)c3s2)cc1 | 20 µM (active) |
| CCOc1ccc(C(Nc2cccnc2)c2cc(Cl)c3cccnc3c2O)cc1 (stereo not given) | 6.31 µM (active) |
| COc1ccc(OC)c(NC(=O)COC(=O)c2cc3c(s2)CCC3)c1 | 12.6 µM (active) |
| N#CC1=C2SCN(c3ccccc3)CN2C(=O)CC1c1c(Cl)cccc1Cl (stereo not given) | 22.4 µM (active) |
| COc1cccc(NS(=O)(=O)c2ccc3c(c2)C2C=CCC2C(c2ccc(C(=O)O)cc2)N3)c1 (stereo not given) | 31.6 µM (active) |

| SMILES | Potency |
| --- | --- |
| COC(=O)c1c[nH]c(=O)c2ccccc12 | inactive |
| CCN1CCN(Cc2ccc(NC(=O)c3ccc(C)c(NC(=O)c4cc(-c5ccc(Br)cc5)n[nH]4)c3)cc2C(F)(F)F)CC1 | 28.2 µM (active) |
| O=S(=O)(c1ccc(Br)cc1)N1CCCc2ccccc21 | inactive |
| Cn1nnnc1Sc1ncnc2scc(-c3ccccc3C(F)(F)F)c12 | 17.8 µM (active) |
| Cc1ccc2c(CC(=O)OCC(=O)N(CC(C)C)c3c(N)n(Cc4ccccc4)c(=O)[nH]c3=O)coc2c1 | inactive |
| Cc1cc(C)c2c(N)c(C(=O)Nc3c(C)n(C)n(-c4ccccc4)c3=O)sc2n1 | inactive |
| COc1ccc(C(CNC(=O)c2ccc(OCc3cscn3)cc2)N2CCCC2)cc1 (stereo not given) | inactive |
| COc1ccc2c([N+](=O)[O-])c(Cl)[nH]c2c1 | 10 µM (active) |
| Cc1cc2nc(NC(=O)C3(C)CCN3C(=O)C(C)C)[nH]c2cc1C (stereo not given) | inactive |
| COCCCNC(=O)c1ccc2c(=O)n(CC3CCCO3)c(=S)[nH]c2c1 (stereo not given) | inactive |
| CCOC(=O)Nc1ccc(NCc2ccc(F)cc2)nc1N | 31.6 µM (active) |
| Cc1cccnc1NC(=O)CSc1nnc(COc2ccc(C(C)C)cc2)n1C | inactive |
| Cc1ccc(NC(=O)CN(C)C(=O)c2cccc(-n3cccc3)c2)cc1 | 20 µM (active) |
| NC(=O)c1c(NC(=O)c2cc3ccccc3o2)sc2c1CCC2 | 31.6 µM (active) |
| Cc1oc(-c2ccc(Cl)cc2)cc1C(=O)N1CCC1(C)C(=O)O (stereo not given) | inactive |
| NS(=O)(=O)c1cc(C(=O)NC2CCSc3ccccc32)ccc1Cl (stereo not given) | 0.891 µM (active) |
| COc1cc(C(=O)Nc2scc(-c3ccc(Br)cc3)c2C(=O)O)cc(OC)c1OC | 5.62 µM (active) |
| COc1ccc2nc(-c3ccco3)c(-c3ccco3)nc2c1 | 10 µM (active) |
| O=C(OCc1nnc(-c2ccccc2)o1)c1ccc2ccccc2n1 | inactive |
| O=C(Nc1ccc(-c2nc3ncccc3o2)cc1)c1ccco1 | inactive |
| CC(=O)Nc1ccc(NC(=S)Nc2ccc(Br)cc2)cc1 | inactive |
| Cc1cc(C(=O)Nc2cccc3c2O[C@@H](CN(C)S(C)(=O)=O)[C@H](C)CN([C@@H](C)CO)C3=O)n(C)n1 | inactive |
| CN(Cc1ccccc1)C(=O)c1csc([C@H]2C[C@H](O)[C@@H](CO)O2)n1 | inactive |
| CCN1CCN(C(=O)Cn2nc(-c3ccc(Cl)cc3)ccc2=O)CC1 | inactive |
| CN(C)C(=S)NCc1ccccc1 | inactive |
